Consider 14 compounds from PubChem BioAssay.

Assay [1] is described as follows: compound effects on lung adenocarcinoma cell viability – A549, calcein-AM fluorescence, 48 h, basal, profiling panel (AID 1162). The settings on record: higher = more signal.
Assay [2] can be described thus: compound effects on differentiated 3T3-L1 adipocyte viability – cell-based, 3T3-L1 adipocytes, calcein-AM fluorescence, 48 h, basal, profiling panel (AID 1163). The following applies: 3T3-L1 adipocytes viability, higher = more signal.
Assay [3] can be described thus: compound effects on hepatocellular carcinoma cell viability – HepG2, calcein-AM fluorescence, 48 h, basal, profiling panel (AID 1164). The settings on record: higher = more signal.
Assay [4] is described as follows: compound effects on multiple myeloma cell viability – MM1S, calcein-AM fluorescence, 48 h, basal, profiling panel (AID 1165).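 Further: viability of MM1S multiple myeloma cells under basal unstimulated conditions.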 The following applies: higher = more signal.
Assay [5] is described as follows: calcein-AM signal in unstimulated myeloma cells – cell-based, calcein-AM fluorescence, 48 h, PK04 Diversity Set, profiling panel (AID 1166).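 Further: cells grown under basal conditions without added stimulus.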 The following applies: RPMI8226 myeloma viability, higher = more signal.
The nature of assay [6]: JC-1 mitochondrial signal, unstimulated HepG2 cells – cell-based, JC-1 fluorescence, 24 h, 100 nL compound, profiling panel (AID 1167). The settings on record: HepG2 mitochondrial potential, higher = more signal.
Assay [7] can be described thus: JC-1 mitochondrial signal, unstimulated adipocytes – cell-based, JC-1 fluorescence, 3T3-L1 adipocytes, 24 h, 100 nL compound, profiling panel (AID 1168). The settings on record: JC-1 mitochondrial fluorescence, higher = more signal, called active from +8 up or from −8 down.
A short description of assay [8]: JC-1 mitochondrial signal, unstimulated myeloma cells – cell-based, JC-1 fluorescence, RPMI8226, 24 h, 100 nL compound, profiling panel (AID 1169). The settings on record: JC-1 mitochondrial potential fluorescence, higher = more signal.
Assay [9] can be described thus: JC-1 mitochondrial signal, unstimulated MM1S myeloma – cell-based, JC-1 fluorescence, 24 h, 100 nL compound, profiling panel (AID 1170). The settings on record: MM1S mitochondrial potential, higher = more signal.
Assay [10] can be described thus: resazurin metabolic signal in A549 cells – cell-based, resazurin fluorescence, 24 h, PK04 Diversity Set, profiling panel (AID 1171). The settings on record: A549 viability, higher = more signal, called active from +8 up or from −8 down. For orientation: Alamar Blue is a resazurin reagent that responds to reducing activity.

Molecules are shown by their SMILES. Calls of active or inactive are those of the source.
Further: test concentration not given here.

For the compound `CON=C[C@@H](OC)[C@H](C)C=CCC(=O)OC`, the z-score in assay [1] is -0.0933; in assay [2], -0.105; in assay [3] it was 0.262; in [4], 0.253; in [5], 0.205; in [6] it was -0.34. Besides, the z-score in [7] is -1.2 (inactive); in assay [8] it was 0.673; in assay [9], 0.856; in assay [10], 0.213 (inactive).
`CO[C@@H]1[C@H](O)CO[C@H]1C=Cc1ccccc1`: the z-score in [1] is 0.998; in assay [2], 1.12; in [3], -0.0866; in assay [4], 0.018; in assay [5], -0.664; in assay [6], 0.161. Further, the z-score was -0.267 (inactive) in assay [7], 0.337 in [8], 0.859 in assay [9] and -0.587 (inactive) in [10].
In the case of `CC(=O)OC[C@H]1O[C@H](CCON=C(C)CCN2CCCc3nc(C)c(C)cc32)C=C[C@@H]1OC(C)=O`, the z-score is 0.235 in assay [1]; -0.9 in [2]; -0.667 in assay [3]; -1.85 in [4]; -1.27 in assay [5]; -0.689 in [6]. For the same compound, the z-score in assay [7] is -0.805 (inactive); in assay [8] it was 1.03; in assay [9], -0.033; in assay [10], -0.221 (inactive).
For `CN1CCc2nc(-c3ccccc3)c(-c3ccccc3)cc2C1`, the z-score in assay [1] is -0.244; in [2], 0.665; in assay [3], 0.135; in [4], 0.33; in assay [5], 0.455; in assay [6], 0.25. Also, the z-score is -0.53 (inactive) in assay [7], 0.344 in assay [8], -0.201 in assay [9] and 0.752 (inactive) in assay [10].
As for `CC(C)[C@@H](OCc1ccccc1)[C@H](C)C=NOC[C@@H](O)[C@H]1O[C@@H]2OC(C)(C)O[C@@H]2[C@H]1O`, the z-score in assay [1] is -0.205; in assay [2] it was -0.132; in [3] it was -0.292; in assay [4], 0.592; in assay [5], 0.322; in assay [6], -0.719. Also, the z-score is -1.58 (inactive) in [7], 0.13 in [8], 0.461 in [9] and -0.665 (inactive) in assay [10].
Consider `CCOC(=O)CCN1C(=O)[C@H]2[C@H]3[C@H](O)[C@H](O)CC(=NO[C@@H]4O[C@H](CO)[C@@H](O)[C@H](O)[C@H]4O)[C@H]3CC[C@H]2C1=O`, for which the z-score in assay [1] was 0.484; in [2], -0.961; in [3], -0.898; in [4], -0.359; in assay [5], -0.0451; in assay [6] it was -1.13. Moreover, the z-score is -0.647 (inactive) in assay [7], -0.225 in [8], -0.171 in assay [9] and -0.292 (inactive) in [10].
Take `COCC#Cc1ccc([C@@H]2N[C@H](C(=O)O)CC[C@H]2C)cc1`: the z-score in assay [1] was 0.681; in assay [2], -0.269; in assay [3] it was 0.654; in [4] it was 0.391; in assay [5] it was 1.14; in [6], 0.816. The z-score was 0.727 (inactive) in assay [7], -0.859 in assay [8], 0.839 in [9] and -0.488 (inactive) in assay [10].
As to `C=CC[C@@H]1C=C[C@H](ON=C(C)CCN2CCCCc3nc(C)c(C)cc32)[C@@H](CO)O1`, the z-score in assay [1] is 0.275; in assay [2], -0.7; in [3], -0.389; in [4] it was 0.475; in assay [5] it was -0.332; in assay [6], -0.874. The z-score is -1.84 (inactive) in assay [7], -0.174 in assay [8], -0.514 in assay [9] and -0.421 (inactive) in assay [10].
With `C#CCCCON=C1C[C@@H](O)[C@@H](O)[C@@H]2[C@@H]3C(=O)N(C[C@@H]4CCCO4)C(=O)[C@@H]3CC[C@@H]12`, the z-score in assay [1] is 0.137; in assay [2] it was 1.22; in assay [3], -0.396; in assay [4] it was 0.476; in [5] it was -0.0761; in assay [6], -0.444. The z-score in assay [7] was 0.27 (inactive); in assay [8], -0.193; in assay [9], -0.485; in [10] it was 0.0354 (inactive).
As for `OC[C@H]1O[C@H](C#Cc2ccccc2)C=C[C@@H]1O`, the z-score in assay [1] was -0.259; in assay [2] it was 0.0466; in [3], 0.457; in assay [4], -3.41; in assay [5] it was -1.26; in assay [6] it was 0.552. The z-score in [7] is -0.397 (inactive); in assay [8], 0.607; in assay [9], -0.673; in assay [10] it was -0.852 (inactive).
For the compound `COc1cccc([C@H](O)Cn2cc(-c3ccc(CON=C(C)C)cc3)nn2)c1`, the z-score in assay [1] is 0.445; in assay [2], -0.374; in assay [3] it was 0.206; in [4], 1.22; in assay [5], 0.157; in assay [6], -0.803. The z-score in assay [7] is 0.706 (inactive); in assay [8], -0.0682; in assay [9], -0.544; in [10], -0.409 (inactive).
Turning to `COC(=O)[C@H](C)NC(=O)CCC1CC(OC(=O)NCc2ccc3c(c2)OCO3)CC2(CCCC(COC(=O)NCCC(C)C)O2)O1` (stereo not given in full), the z-score in assay [1] was -0.121; in [2], 0.114; in [3], -1.19; in [4], -3.18; in [5], -2.13; in assay [6] it was -0.523. In addition, the z-score was -0.452 (inactive) in assay [7], -0.253 in assay [8], 0.177 in assay [9] and 0.442 (inactive) in [10].
For the compound `CC(C)[C@@H](OCc1ccccc1)[C@H](C)CON=C1[C@H]2CCn3c(=O)n(-c4ccccc4)c(=O)n3[C@H]2[C@H](O)[C@@H]2O[C@H]12`, the z-score is -0.27 in assay [1]; -0.104 in assay [2]; -1.31 in assay [3]; -2.72 in [4]; -2.22 in assay [5]; -2.12 in assay [6]. Also, the z-score in assay [7] was 0.197 (inactive); in assay [8], -0.654; in assay [9], -0.375; in assay [10], -1 (inactive).
As for `COCOc1ccc(Br)cc1C(=O)C=Cc1ccc2c(c1)OCO2`, the z-score was -0.206 in [1]; -0.342 in [2]; -2.2 in assay [3]; -3.48 in assay [4]; -3.81 in assay [5]; 1.28 in assay [6]. Also, the z-score in [7] is 0.0274 (inactive); in assay [8] it was -1.12; in [9], -2.71; in assay [10], -1.56 (inactive).
